# Screens from PubChem BioAssay.
# Compounds with a hit are over-represented: about 1.3% of the library has one in this group of screens.
# TRPML1 ag: activates the human TRPML1 channel. Q9GZU1. TRPML1-expressing cells, Ca2+ dye fluorescence, FDSS. activation, % (no concentration beside the values). 410,000 compounds, 0.12% hits; in the data active = activation above about 50%; inconclusive = mostly about 30% to 49%; note: 0% is about no effect
#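 In this qHTS format, compounds were pin-transferred onto Ca8-dye-loaded TRPML1-DL cells induced with Tet overnight, and intracellular Ca2+ fluorescence was recorded kinetically for 110 s after a 10 s baseline. A subsequent 4uM final 54-4 (EC80) addition followed by a second 110 s read served as the antagonist phase.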
# TSG101-PTAP inh: blocks PTAP/TSG101 interaction to inhibit HIV-1 budding. Q99816. Fluorescence polarization, FITC-PTAP peptide / Tsg101 binding. Potency, µM (titrated, usually from 115 µM), for the others: at the top dose activity change, negative = inhibition, actives largely listed as inhibitors. 340,000 tested, under 10 active. AID 493005; active = well fitted inhibition curve with a large enough effect in the main read-out, with a control signal flat, not every such curve was filed as active; inconclusive = small, poorly fitted or top-dose-only effect, or effect the other way, or a change in a side signal; inactive = no such curve, though single readings can be large or run the other way; note: potency is the fitted concentration of half-maximal effect; % of control where 0% means no effect
# Target sequence (Q99816 whole entry, looked up): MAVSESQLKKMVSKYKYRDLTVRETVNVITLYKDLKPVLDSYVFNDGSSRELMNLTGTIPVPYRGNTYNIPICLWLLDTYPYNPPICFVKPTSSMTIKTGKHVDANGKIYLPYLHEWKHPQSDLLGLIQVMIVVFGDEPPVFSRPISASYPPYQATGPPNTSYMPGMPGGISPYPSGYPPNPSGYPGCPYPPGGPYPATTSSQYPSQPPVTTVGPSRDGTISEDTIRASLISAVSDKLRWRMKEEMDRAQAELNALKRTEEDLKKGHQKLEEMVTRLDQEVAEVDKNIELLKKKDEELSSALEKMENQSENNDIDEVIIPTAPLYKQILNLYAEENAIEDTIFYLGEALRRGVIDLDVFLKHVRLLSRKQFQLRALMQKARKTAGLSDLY
#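 Fluorescence polarization binding of Tsg101 binding domain (10 uM final) to FITC-labeled PTAP peptide (50 nM final) in HEPES pH 7.5 buffer with NaCl, Tween 20, EDTA, TCEP. Compounds added before peptide; binding 20 min at RT.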
# BRCA1 expr up: activators of BRCA1 expression; MCF7-BRCA1-FFLuc reporter, luminescence, 48 h; response scale: scaled: vehicle 0%, 10 µM genistein 100%; Potency, µM (series often up to 46.1 µM), without a hit: top-dose activation, actives largely listed as activators; 380,000 compounds, 1.1% hits; AID 624202; note: potency is the fitted concentration of half-maximal effect; nearly all actives have a fitted effect of over 80% in size
#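 Quantitative HTS in MCF7 cells stably reporting BRCA1 expression via firefly luciferase. Compound treatment lasts 48 h at 37 °C in phenol-red free MEM. Activation is expressed relative to genistein at 10 microM and DMSO.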
# TRPML1 blocker: blocks the human TRPML1 channel; 390,000 compounds, 0.02% hits; activity change, negative = inhibition, % (concentration not given with the values); TRPML1-inducible cells, Ca2+ dye fluorescence, FDSS; active compounds read low; inhibition of EC80 agonist-evoked calcium signal; Q9GZU1; in the data active = activity change below about -50%; inconclusive = between about -30% and that limit;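 note: stimulus is agonist 54-4 at its EC80 concentration; % is set by controls: 0 for no effect and ±100 for the full control effect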
#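 Tet-induced TRPML1-DL cells loaded with Ca8 no-wash calcium dye were read kinetically on FDSS. Compound addition was followed by EC80 agonist 54-4 (4 uM final); inhibition was read over 110 s.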
# IL2 activator: activators of IL-2 | IL-2 activation reporter assay, cell-based qHTS; stimulated with anti-CD3/CD4/CD28 beads; in transgenic mouse T cells | activation, % (series mostly up to about 46 µM) | 360,000 compounds, 0.065% hits; in the data active = activation above about 50%; inconclusive = mostly about 30% to 49%; note: 0% is about no effect
#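 Using fluorescent plate cytometry, EGFP and DsRed are detected in transgenic mouse T cells stimulated 18 h at 37 degrees C with antibody-coated beads after 60 min compound pretreatment.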
# PKM2 activator: PKM2 (human) enzyme activation; P14618; purified PKM2, Kinase-Glo ATP luminescence, activation; response scale: 0% is enzyme alone, no compound; Potency, µM (titrated, usually from 57.5 µM), for the others: at the top dose activation, usual class: activators; 260,000 compounds, 0.34% hits; note: potency is the fitted concentration of half-maximal effect; % is set by controls: 0 for no effect and ±100 for the full control effect; nearly all actives have a fitted effect of over 55% in size
#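 ATP formation by purified human PK-M2, quantified via coupled luciferase luminescence after 1 h at room temperature with 0.1 mM ADP and 0.5 mM PEP final.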
# Active calls of the source: *; ? = inconclusive; / = no result shown. Unless noted, calls come from the whole dose curve; as a rule, active = well fitted activation curve with a large enough effect; inconclusive = small, poorly fitted or top-dose-only effect; inactive = no such curve, though single readings can be large or run the other way.
SMILES,TRPML1 ag,TSG101-PTAP inh,BRCA1 expr up,TRPML1 blocker,IL2 activator,PKM2 activator
O=C(/C=C/c1ccc(-c2ccc(F)cc2)o1)N1CCCC1,2.9,-3.4%,3.98µM*,25.0,0.4,-1.2%
CCOC(=O)c1cnc(SCc2ccccc2)nc1N,2.2,-3.5%,2.24µM*,3.1,-1.0,-6.1%
COc1cc(SC)ccc1C(=O)OCC(=O)NCCNC(=O)COC(=O)c1ccc(SC)cc1OC,1.3,-4.0%,9.3%,35.9,-0.5,7.4%
COc1ccc(C(=O)Oc2ccc(C(c3c(C)[nH][nH]c3=O)c3c(C)[nH][nH]c3=O)cc2)cc1,-0.4,/,/,11.2,/,/
C=C1C=C(C(F)F)n2ncc(C(=O)NCc3ccc(OC)c(OC)c3)c2N1,-1.0,/,-20.6%,/,/,/
CCOC(=O)c1c(-c2cccs2)csc1NC(C)=O,3.4,-0.4%,-14.0%,10.7,0.1,25.3%
CCCCn1cnc2c(SCCc3ccccc3)nc(N)nc21,14.3,0.6%,60.9%,-12.2,0.0,/
COc1cccc(N2CCN(c3ncnc4onc(-c5ccc(F)cc5)c34)CC2)c1,2.4,/,/,-23.0,/,/
CCN(CCn1cccn1)C(=O)c1cc(COc2ccccc2SC)on1,1.2,/,11.2µM*,-2.2,-2.0,-5.4%
Cc1ccc(CC(=O)Nc2cccc(C)n2)cc1,-0.1,-4.6%,10µM*,-0.3,-1.7,5.8%
Nc1ccc(-c2nc3ccc([N+](=O)[O-])cc3[nH]2)cc1,-0.4,0.0%,2µM*,17.3,-4.2,-7.0%
Cc1cc(NC(=O)c2ccc(Cl)cc2)no1,0.6,-1.5%,3.98µM*,-4.8,-1.6,-4.1%
COc1cc(/C=N/n2cnnc2)ccc1OCc1ccc(C)cc1,-0.8,0.0%,10µM*,13.8,-0.4,-23.3%
C/C(=N/NS(=O)(=O)c1ccc(C)cc1)c1c(O)c2ccccc2oc1=O,2.3,-1.9%,-21.8%,18.2,-0.2,-0.4%
Nc1c(C(=O)N2CCCCC2)sc2nc3c(cc12)CCCC3,2.7,-4.9%,5.62µM*,-14.9,-0.1,2.5%
CC(=O)c1cccc(NC(=O)c2cc(C(C)C)on2)c1,-0.1,-5.5%,3.16µM*,30.0,-0.3,1.3%
COc1cc(NS(=O)(=O)c2ccc(NC(=O)C(C)Oc3ccc(Cl)cc3Cl)cc2)nc(OC)n1 (stereo not given),0.2,/,/,9.2,/,/
O=S(=O)(c1ccc2c(c1)OCCO2)N1CCC(n2nnc3cc(F)ccc32)CC1,2.1,-2.0%,-0.1%,1.9,2.1,8.91µM*
O=C(Nc1nc(-c2ccc3c(c2)OCO3)cs1)C1CC1,-0.3,-0.7%,4.47µM*,-5.5,-3.0,-2.2%
Cc1ccc2c(c1)COc1c3ccc(C(=O)N[C@@H](CO)C(C)C)cc3nn1-2,-0.3,-4.0%,6.31µM*,7.0,0.0,-11.2%
Cc1c(Cl)cccc1Nc1nc(N)nc(CSCCO)n1,0.1,-1.0%,19.5%,-7.5,-4.4,-0.1%
COC(=O)[C@@H](c1ccccc1)N(C)S(=O)(=O)c1cccc(S(=O)(=O)N(C)[C@@H](C(=O)OC)c2ccccc2)c1,73.6*,0.3%,-31.0%,-21.9,-4.5,-2.6%
N#CC(C(=O)OC1CCCCC1)c1nc2ccccc2nc1N1CCOCC1 (stereo not given),-0.7,?,-17.5%,1.2,69.6*,0.0%
COc1ccc(N2CCN(C(=O)c3cc4c(-c5ccccc5F)nn(C)c4s3)CC2)cc1,1.2,/,/,13.4,/,/
O=C(COc1ncnc2cc(Cl)ccc12)c1ccc2c(c1)OCCO2,-0.1,3.9%,1.78µM*,-5.7,1.3,1.1%
SMILES,TRPML1 ag,TSG101-PTAP inh,BRCA1 expr up,TRPML1 blocker,IL2 activator,PKM2 activator
COc1ccc(Nc2nc3ccc(OC)cc3s2)cc1,1.0,-1.5%,7.94µM*,-16.9,0.1,-11.5%
CC(=O)Nc1cnc(-c2ccc3c(c2)OCO3)cn1,-0.3,/,2.82µM*,/,0.5,/
CCC(=O)N1CCc2cc(S(=O)(=O)NCCC(=O)NCc3ccc(C)cc3)ccc21,-0.2,/,/,-6.8,/,/
CC1CCc2sc(C(=O)NC(C)C3CCCO3)cc2C1 (stereo not given),1.7,-4.6%,?,-2.3,-2.1,/
O=C(COC(=O)c1cccc(-n2cnnn2)c1)c1ccc(F)cc1,0.1,-2.7%,?,4.5,-0.1,/
Cc1ccc(OCc2cc(C(=O)N3CCN(C)C[C@@H]3c3ccccc3)no2)cc1C,1.2,/,?,-1.7,-5.2,-1.0%
Cn1c(Cc2ccccc2)nnc1SCC(=O)N1CCOCC1,-1.0,-5.2%,2.0%,-5.0,2.7,-13.8%
CC1(C)CC(=O)C=C(c2ccc(-c3ccccc3)cc2)C1=O,3.9,/,12.6µM*,7.4,-1.4,/
c1ccc(Oc2cc(-c3ccccc3)ncn2)cc1,0.7,-0.1%,11.2µM*,5.5,0.0,-0.5%
Cc1ccnc(NS(=O)(=O)c2ccc(NC(=O)C(C)(C)Oc3ccc(Cl)cc3)cc2)n1,0.2,/,/,-1.2,/,/
Cc1ccccc1NC(=O)Cn1c(=O)oc2cc(Br)ccc21,0.5,/,/,49.8,/,/
Nc1ccc(/C=C/c2nc3ccccc3s2)cc1,-0.2,/,4.6%,/,/,/
O=C(CSc1oc(-c2ccco2)nc1S(=O)(=O)c1ccc(Br)cc1)c1ccccc1,2.1,/,/,42.7,/,/
CN(C)N1C(N)=C(C#N)C(c2ccsc2)C2=C1CC(C)(C)CC2=O (stereo not given),-0.7,-0.6%,-8.7%,-29.3,0.3,7.4%
Cc1ccc(Nc2nnc(-c3ccc4c(c3)OCO4)o2)c(C)c1,4.7,-5.3%,10µM*,83.1,-1.0,-0.3%
COc1ccc(/C=N/n2cnnc2SCCO)cc1OC,-0.4,3.1%,-0.6%,-9.4,-0.3,0.1%
CC(=O)c1cccc(NC(=O)Cc2noc3ccccc23)c1,0.4,/,/,-26.0,/,/
O=C(NCC1CCCO1)c1ccc2c3n(nc2c1)-c1ccccc1CO3 (stereo not given),-0.3,-0.7%,2.51µM*,-3.0,-0.9,-21.6%
CCOC(=O)c1c(-c2ccc(C)o2)csc1NC(=O)CSc1nnnn1-c1ccccc1,0.8,-5.0%,-23.0%,11.6,-2.5,7.94µM*
CCOc1cccc2cc(-c3nc4sc(C(=O)Nc5ccc(C)cc5)c(C)c4c(=O)[nH]3)c(=O)oc12,19.5,/,/,-7.8,/,/
CCOC(=O)C(C(=O)OCC)C1N=C(N)N=C2Oc3ccccc3N21 (stereo not given),-0.5,-9.1%,12.6µM*,-17.6,-0.2,-2.6%
O=[N+]([O-])c1cc(/C=N/N2CCN(c3ccccc3)CC2)ccc1Cl,-0.7,-2.4%,20.9%,10.7,-3.5,-1.4%
Cc1ccnc(NC(=O)c2ccc(Cl)c(S(=O)(=O)N3CCCCC3)c2)c1,0.3,-4.6%,50.8%,43.8,-0.1,/
CCCCOC(=O)Nc1ccc(N2CCCCC2)cc1,0.9,-4.6%,?,-1.6,0.9,2.1%
COCCNC(=O)Nc1cc(C(=O)NCc2ccc(C(C)C)cc2)ccc1N1CCCC1,1.0,/,/,8.2,/,/
Cc1ccc(OCC(=O)c2cc(C)n(C3CC3)c2C)c([N+](=O)[O-])n1,0.1,-0.4%,0.1%,9.2,-0.2,9.6%
CC(C)c1ccc(NC(=O)C2CCCN(S(=O)(=O)c3ccc(Br)s3)C2)cc1 (stereo not given),2.1,/,/,23.9,/,/
